Measurements taken from the supplement of paper PMC10338343.
± gives the standard deviation. The full ranking holds about 8,200 sequences; the median of “pre-steady-state target cleavage rate” is about 0.024, and the highest 2% start at about 1.3. This is one part of a sample in which the highest values are shown more often than they occur.

System: MIWI (PIWIL1) piRISC loaded with L1MC piRNA (30 nt)
Assay: pre-steady-state target cleavage rate (min^-1); MIWI and MILI are mouse PIWI proteins and EfPiwi is from a freshwater sponge; tags in brackets are library labels; higher = faster piRNA-guided slicing of the target
Conditions: guide: L1MC piRNA 5'p-UAACUAAAUACUAUGCAAGCUGUAGGUCCU
Method in brief: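 The pre-steady-state cleavage rate was derived from a burst-and-steady-state fit of Cleave-'n-Seq data. For these assays, 1 nM active affinity-purified piRISC loaded with a single synthetic guide was mixed with […] a transcribed, DNA-blocked target RNA library in HEPES–potassium acetate buffer at 33 °C, with or without 500 nM GTSF1 partner protein, for 0–8 or 0–960 min. Sequencing counts of uncleaved targets were normalised to depth and to weakly complementary targets, and k3 was capped at 0.0001 min^-1 after three trials were pooled.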

[1] = auxiliary factor: 500 nM mouse GTSF1
[2] = auxiliary factor: none (no GTSF1)
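Note: 1 nM active piRISC with 0.1 nM target library at 33 °C single turnover.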

| Sequence | pre-steady-state target cleavage rate [1] | pre-steady-state target cleavage rate [2] |
| --- | --- | --- |
| UGGACCGACAGCUUGCAUAGUAUUUAGUUA | 1.45 ± 0.076 | 0.0713 ± 0.013 |
| UCCUCCAACAGCUUGCAUAGUAUUUAGUAA | 0.675 ± 0.03 | 0.0256 ± 0.0063 |
| UCGUCCUAGAGCUUGCAUAGUAUUUAGUUA | 0.957 ± 0.041 | 0.0436 ± 0.0072 |
| UCCUGGAUCAGCUUGCAUACUUUUUAGUUA | 0.014 ± 0.0033 | 0.00335 ± 0.0016 |
| UCCUCCUACAGCUUGCAUUGAAUUUAGUUA | 0.183 ± 0.018 | 0.00617 ± 0.0025 |
| UCCUGCUACAGCUUGCAUAGAAAUUAGUUA | 0.2 ± 0.021 | 0.00609 ± 0.0021 |
| UGCACCAACAGCUUGCAUAGUAUUUAGUUA | 1.23 ± 0.056 | 0.0613 ± 0.0098 |
| AGGACCUACAGCUUGGAUAGUAUUUAGAUA | 0.527 ± 0.057 | 0.0218 ± 0.0053 |
| UGGCCCUACAGCUUGCAUAGUAUUUAGUUA | 1.39 ± 0.11 | 0.0833 ± 0.015 |
| UCCUGGAUCAGCUUGCAUAGUAAUUAGAUA | 0.216 ± 0.036 | 0.0126 ± 0.0029 |
| UCCUGGAUGAGCUUGCAUAGUAUAUACAAA | 0.00918 ± 0.0054 | – |
| UCGGCCUACAGCUUGCAUAGUAUUUAGUUA | 1.21 ± 0.05 | 0.0767 ± 0.015 |
| AGGUGGUACAGCUUGCAUAGUAUUUAGUUA | 1.36 ± 0.057 | 0.0811 ± 0.015 |
| UCGACCUACAGCUUGCAUGGUAUUUAGUUA | 1.73 ± 0.084 | 0.0512 ± 0.011 |
| AGGACCUACCGCUUGCAUAGUAUUUAGUUA | 1.43 ± 0.082 | 0.0866 ± 0.017 |
| UCGAGGAACAGCUUGCAUAGUAUUUAGUUA | 1.02 ± 0.076 | 0.057 ± 0.011 |
| AGGACCUAGCAGCUUGCAUAGUAUUUAGUUA | 1.21 ± 0.073 | 0.0735 ± 0.015 |

| Sequence | pre-steady-state target cleavage rate [1] | pre-steady-state target cleavage rate [2] |
| --- | --- | --- |
| UCGACCAUACAGCUUGCAUAGUAUUUAGUUA | 0.86 ± 0.039 | 0.0901 ± 0.015 |
| UGGUCCUUCAGCUUGCAUAGUAUUUAGUUA | 1.22 ± 0.059 | 0.0643 ± 0.011 |
| UGGACCUACAGCUUGCUAUGUAUUUAGUUA | 0.115 ± 0.016 | 0.00588 ± 0.001 |
| UCCUGGAUGUGCUUGCAAAGUUUUUAGUUA | 0.00751 ± 0.0037 | 0.00575 ± 0.002 |
| UCGACCUACACGCUUGCAUAGUAUUUAGUUA | 1.23 ± 0.063 | 0.0454 ± 0.0074 |
| UCGAGCUACAGCUUGCAUAGUAUUUAGUAA | 1.08 ± 0.082 | 0.0348 ± 0.0066 |
| UCCUCCAACAGCUUGGAUAGUAUUUAGUUA | 1.3 ± 0.053 | 0.0527 ± 0.0092 |
| UCCUGGUACAGCUUGCAUUGUAUUUAGAAA | 0.0478 ± 0.013 | – |
| UCGACCAAGAGCUUGCAUAGUAUUUAGUUA | 0.954 ± 0.04 | 0.0547 ± 0.011 |
| UCCUGCUACAGCUUGGUUAGUAUUUACAAA | 0.0104 ± 0.0047 | – |
| UCCAGCCUACAGCUUGCAUAGUAUUUAGUUA | 1.32 ± 0.062 | 0.0623 ± 0.0092 |
| UCCUCCUACAGCUUGCAUACUAUUUACUUA | 0.197 ± 0.023 | 0.018 ± 0.0033 |
| AGGACCUACAGCUUCAUAGUAUUUAGUUA | 1.11 ± 0.053 | 0.0309 ± 0.0073 |
| UGGACCUACAGGAAGCAUAGUAUUUAGUUA | 0.994 ± 0.094 | 0.00926 ± 0.0024 |
| AGGACCUACAGCUUGCAUAGUAAAAACAAA | 0.268 ± 0.068 | – |
| UCCUCCUACAGCUUGCAUUGUAUUAAGUUA | 0.309 ± 0.026 | 0.00813 ± 0.0024 |
